# Values joined by “and” are separate entries in the source; they are usually repeats but may differ in a detail not shown here. Equal entries are not always repeated. Screen size: about 420,000 compounds; about 50,000 (12%) were called active. Inconclusive results (about 26%) are left out. The call rests on the fitted dose curve; in most records, active means well fitted inhibition curve with a large enough effect; inconclusive means small, poorly fitted or top-dose-only effect; inactive means flat fitted curve, though single readings scatter. The sample as a whole holds a higher share of actives than the screen did.
# Experiment: qHTS for Inhibitors of human tyrosyl-DNA phosphodiesterase 1 (TDP1): qHTS in cells in presence of CPT; further: nearly all actives have a fitted effect of over 55% in size
# Settings: chicken DT40 Tdp1-/-;hTDP1 cells + 20 nM CPT, ATP luminescence, 48 h; series mostly up to 46.2 µM; activity change, negative = growth inhibition: at the top concentration
# In short: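 Cell growth measured by CellTiter-Glo luminescence after a minimum 48 h, 37 C compound exposure with 20 nM CPT in Tdp1-knockout DT40 cells stably expressing hTDP1, seeded 400/well; qHTS titration format.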
# On the % scale 0 is the no-effect control and ±100 the full control effect; potency means the concentration at half of the fitted maximal effect.
Structure (SMILES),"activity change, negative = growth inhibition",Potency
O=C(NCC1CCCO1)c1ccc2ccccc2n1 (stereo unspecified),-6.77% (inactive),–
COc1ccc(OC)c(CN2C(=O)CCC2(C)c2nnnn2Cc2ccccc2)c1 (stereo unspecified),-24.7% (inactive),–
CCOC(=O)/C=c1\s/c(=C\c2ccccc2OC)c(=O)n1CC(=O)N1CCOCC1,-24.5% (inactive),–
COc1ccc(N(CC(=O)Nc2cccc3ccccc23)S(C)(=O)=O)c(OC)c1,-13.2% (inactive),–
CCOC(=O)C1=C(c2ccccc2)NC(=S)NC1c1ccc(Cl)cc1 (stereo unspecified),-21.5% (inactive),–
CCCCOc1ccc(CON(C(C)=O)C(C)=O)cc1Cl,-14.4% (inactive),–
CCOC(=O)c1ccc(NC(=O)c2c(NCc3ccccc3)[nH]c(=O)[nH]c2=O)cc1,2.84% (inactive),–
COc1ccc(OC)c(/C(C)=N\NC(=O)c2cc3cc(Cl)ccc3n2C)c1,–,5.8 µM (active)
O=C(NCc1cccnc1)c1nc(-c2cccs2)no1,14.9% (inactive),–
O=C(COC(=O)c1cc(S(=O)(=O)N2CCCCC2)ccc1Cl)NCc1ccco1,7.52% (inactive),–
COC(C[C@@H](O)C[C@@H](O)[C@H](C)OCc1ccccc1)OC,12.1% (inactive),–
CCC1CCC/C1=N\NC(=O)c1ccc(Cl)cc1 (stereo unspecified),10.2% (inactive),–
O=C(CSc1n[nH]c(-c2ccccc2)n1)N1CCCCC1,-17% (inactive),–
COc1ccc(OCc2cccc(C(=O)N3CCCC3)c2)cc1,-16.4% (inactive),–
CCCCCN(C(=O)CCC(=O)OCC(=O)NC1CCC(C)CC1)c1c(N)n(CCCC)c(=O)[nH]c1=O (stereo unspecified),-3.19% (inactive),–
Cc1cc(Oc2ccccc2)nc(N2CCOCC2)n1,-11.7% (inactive),–
Cn1c(N)c(C(=O)COC(=O)c2ccc3ccccc3c2)c(=O)n(C)c1=O,-7.02% (inactive),–
CC(=O)Nc1ccc(NC(=O)CSc2nnc3c4cc(Br)ccc4n(C)c3n2)cc1,-12.3% (inactive),–
CC1(C)[C@@H]2CC[C@@]1(C)[C@H](OC(=O)CSC#N)C2,-22.1% (inactive),–
C[C@H]1CN([C@@H](C)CO)S(=O)(=O)c2ccc(Br)cc2O[C@H]1CN(C)C(=O)c1cnccn1,-9.71% (inactive),–
COC(=O)C1=C(C)N(Cc2ccccc2)C(=NCCCOC(C)C)N[C@H]1c1ccccc1,–,6.51 µM (active)
COc1ccc(-c2n[nH]c(C)c2-c2ccc(OC)c(OC)c2)c(O)c1,–,20.6 µM (active)
CCN(CC)S(=O)(=O)c1ccc(N2CCOCC2)c(NC(=O)c2ccc(=O)n(C)n2)c1,-10.4% (inactive),–
CCn1c(C)c(C)c2cc(C(=O)N3CCN(c4cccc(C)c4C)CC3)ccc21,–,20.6 µM (active)
O=C(CN1CCCSc2ccccc21)N1CCN(S(=O)(=O)c2cccc(F)c2)CC1,–,16.4 µM (active)
COc1ccc(/C=C(\C#N)c2c[nH]c3ccccc23)cc1,–,1.16 µM (active)

Structure (SMILES),"activity change, negative = growth inhibition",Potency
O=C(NC1CCCC1)C(c1ccccn1)N(C(=O)c1csnn1)C1CCCC1 (stereo unspecified),-23% (inactive),–
O=c1[nH]c2ccccc2n1C1CCN(CCOc2ccccc2)CC1,–,3.66 µM (active)
Cc1ccc(-c2nc(Cn3c(=O)cc(-c4ccccc4)c4c(C)nn(C)c43)c(C)o2)cc1,-16.3% (inactive),–
CN(C)/N=C/c1cn(-c2ccccc2)nc1-c1cccnc1,-32.9% (inactive),–
COCCNC(=O)CCCn1c(=O)c2ccccc2n(Cc2cccc([N+](=O)[O-])c2)c1=O,4.94% (inactive),–
CCOC(=O)N1CCN(CCC(=O)Nc2ccccc2)CC1,-6.11% (inactive),–
COc1cc(NC(=O)Cn2nc(-c3ccc(C)c(C)c3)ccc2=O)cc(OC)c1,–,20.6 µM (active)
O=C(COC(=O)CNC(=O)c1ccco1)Nc1ccc(F)cc1,4.84% (inactive),–
COc1ccccc1C(=O)Nc1c(C(=O)Nc2ccc(C)cc2)oc2ccccc12,–,20.6 µM (active)
CCCCn1c(=O)c2oc3ccccc3c2n(CC(=O)Nc2ccccc2OC)c1=O,-0.588% (inactive),–
S=c1[nH]nc(-c2ccc(Cl)cc2)n1CC1CCCO1 (stereo unspecified),-28.6% (inactive),–
Cc1ccc(C(=O)NC(=S)Nc2ccccc2C)cc1,-10.1% (inactive),–
CC(C)NC(=O)c1ccccc1S(=O)c1ccccc1C#N (stereo unspecified),-8.19% (inactive),–
CCc1ccc(CNC(=O)c2cc3cc4ccc(OC)cc4nc3o2)cc1,1.41% (inactive),–
NC(=O)C1CCN(C(=O)/C(=C/c2ccco2)NC(=O)c2ccccc2)CC1,14.3% (inactive),–
CCOc1ccc(-c2nnn(CC(=O)N3CCN(c4ccc(F)cc4)CC3)n2)cc1OCC,0.386% (inactive),–
CCn1c(SC(C)C(=O)Nc2ccc(N3CCOCC3)cc2)nnc1-c1ccco1 (stereo unspecified),-14.6% (inactive),–
Cc1ccc(CNC(=O)CCC(=O)N2Cc3ccccc3Oc3ncccc32)cc1,-16.5% (inactive),–
COc1cccc(CNC(=O)Cn2c(=O)c3cccn3c3ccc(F)cc32)c1OC,-10.8% (inactive),–
COc1ccc(-n2c(SCC(=O)Nc3ccc(Cl)c(C)c3)nc3n[nH]c(C)c3c2=N)cc1,–,13 µM (active)
COc1cccc(CSc2nc3nc(C)cc(C)n3n2)c1,-4.29% (inactive),–
CCCNC(=S)NC1CC2CCCC(C1)N2CC(C)C (stereo unspecified),-8.26% (inactive),–
O=C(CN1C(=O)NC(Cc2c[nH]c3ccccc23)C1=O)Nc1ccccc1C(F)(F)F (stereo unspecified),-16.4% (inactive),–
CCOc1ccc(CC(=O)NCCS(=O)(=O)N2CCN(c3ccccc3)CC2)cc1,-20.6% (inactive),–
COC(=O)c1c(NC(=O)COC(=O)[C@@H](NS(=O)(=O)c2ccccc2)C(C)C)sc2c1CCC2,–,18.4 µM (active)
CCOC(=O)c1ccc(NC(=O)C2CC(=O)N(c3ccc4c(c3)OCCO4)C2)cc1 (stereo unspecified),-27% (inactive),–

Structure (SMILES),"activity change, negative = growth inhibition",Potency
CC1CCN(c2oc(-c3ccccc3F)nc2C#N)CC1,–,16.4 µM (active)
Cc1sc2ccccc2c1CNC[C@H]1O[C@@H](n2ccc(=O)[nH]c2=O)[C@H](O)[C@@H]1O,0.888% (inactive),–
Cc1cc(NC(=O)CCC(=O)N(Cc2ccccc2)C(C(=O)NC2CCCC2)c2ccc(C)o2)no1 (stereo unspecified),-23.4% (inactive),–
CCn1c2ccccc2c2cc(NC(=O)COC(=O)c3cc(S(=O)(=O)N4CCCCC4)ccc3Cl)ccc21,-5.5% (inactive),–
Nc1nc(SC23CC4CC(CC(C4)C2)C3)ns1,-3.87% (inactive),–
COc1cccc(CNC(=O)c2cc(=O)[nH]c3ccc(S(=O)(=O)N4CCCCC4)cc23)c1,-21.3% (inactive),–
CCC(CC)C(=O)N1CCN(c2cccc(C)c2C)CC1,–,14.6 µM (active)
C[C@H](NC(=O)c1ccccc1Cl)C(=O)OCCOc1cccc(Cl)c1,-17.7% (inactive),–
CC1(Oc2ccccc2-c2ccno2)CCN(Cc2ccc(-c3ccccc3)o2)C1 (stereo unspecified),–,25.9 µM (active)
O=S(=O)(NCCS(=O)(=O)N1CCN(c2ccccc2)CC1)c1ccc(F)cc1,11.5% (inactive),–
O=C1c2ccccc2C(=O)N1c1cccc2ccccc12,6.79% (inactive),–
O=C(O)CCCN1C(=O)c2ccccc2Sc2ncccc21,-9.84% (inactive),–
O=C(CSc1ncnc2c1oc1ccccc12)NC1CCCC1,-20.3% (inactive),–
COCCNC(=S)Nc1cc(S(=O)(=O)N2CCOCC2)ccc1N1CCCCC1,–,20.6 µM (active)
O=C(Nc1ccc(Cl)cc1)C1Cc2c(-c3ccc4c(c3)OCO4)ccnc2O1 (stereo unspecified),–,23.1 µM (active)
N#Cc1ccc(OCC(=O)Nc2nc(-c3ccccn3)cs2)cc1,–,1.64 µM (active)
CCOC(=O)N1CCN(C(=O)CSc2nc(=O)n3cccc(C)c3n2)CC1,2.09% (inactive),–
O=C(Nc1cccc(C(=O)NC2CC2)c1)c1ccc(F)c(S(=O)(=O)N2CCOCC2)c1,-23.2% (inactive),–
Cn1c(NCc2cccnc2)nc2cc(-c3ccc(F)cc3)sc2c1=O,-8.93% (inactive),–
COC(=O)CSc1nnc(-c2cccnc2)o1,-12.7% (inactive),–
CCOC(=O)CNc1nc(Cl)nc(Nc2ccc(OC)cc2OC)n1,-6.66% (inactive),–
CCc1cccc(C)c1Nc1c(-c2ccc(N(C)C)cc2)nc2ncccn12,–,10.3 µM (active)
O=C(CCl)Nc1cccc(CP(=O)(c2ccccc2)c2ccccc2)c1,–,3.26 µM (active)
COCCN(CC(=O)Nc1ccccc1C)S(=O)(=O)c1ccc(S(=O)(=O)N2CCCC2)cc1,-16.1% (inactive),–
COC(=O)CCc1sc(Nc2ccc(Br)cc2)nc1-c1ccc(OC)cc1,–,23.1 µM (active)
Cc1cc(C(=O)CSc2nc(N)cc(=O)[nH]2)c(C)n1-c1cccc(F)c1,–,7.31 µM (active)

Structure (SMILES),"activity change, negative = growth inhibition",Potency
CCc1ccccc1NC(=O)c1ccc2c(c1)CCN2S(C)(=O)=O,9.03% (inactive),–
Oc1c(Cl)cc(Cl)c(Cl)c1Cc1c(O)c(Cl)cc(Cl)c1Cl,–,4.73 µM (active) and 23.1 µM (active) and 3.26 µM (active)
COCCNc1ncnc2c1ncn2[C@H]1CN(CCN2CCOCC2)C[C@@H](CO)O1,6.48% (inactive),–
CCn1ccnc1CN(C)C(=O)c1cc(COc2ccc(Cl)cc2OC)on1,-25% (inactive),–
O=C(Nc1ccc(-c2cscn2)cc1)C1CCCN(Cc2ccc(CO)o2)C1 (stereo unspecified),-16.9% (inactive),–
CCOC(=O)NC(=O)C(=CNc1cccc(OC)c1)C(=O)NC(=O)OCC,1.35% (inactive),–
O=C1Cc2cc(S(=O)(=O)Nc3cccc(F)c3)ccc2N1,-5.68% (inactive),–
COc1cc2[nH]c(O)c(C=O)c2cc1OC,-10.3% (inactive),–
COc1ccc(-n2nnnc2SCC(=O)Nc2ccccc2)cc1,-14.1% (inactive),–
O=C(COC(=O)/C=C/c1ccc(Br)o1)Nc1cccc(S(=O)(=O)N2CCOCC2)c1,2.67% (inactive),–
COc1ccc(NC(=O)CN(C)C(=O)CC2CCCCC2)cc1,1.32% (inactive),–
CC(C)c1cc(C(=O)O)n[nH]1,2.99% (inactive),–
Cc1noc(C)c1C(=O)NCC1COc2ccccc2O1 (stereo unspecified),–,inactive
COc1ccccc1NC(=S)N1CCN(c2ccc(F)cc2)CC1,-1.31% (inactive),–
Cc1ccc(N2CC(NC(=O)Cc3cccs3)CC2=O)cc1 (stereo unspecified),-2.46% (inactive),–
CC(=O)Nc1cccc(-c2cc3nc(NCc4cccnc4)n(C)c(=O)c3s2)c1,-19.4% (inactive),–
Cn1c(=O)c2c(nc(Oc3ccc(C#N)cc3)n2Cc2ccc(Cl)cc2Cl)n(C)c1=O,-12.4% (inactive),–
COc1ccccc1CCC(=O)OCC(=O)N1CCN(S(=O)(=O)c2ccc(C)cc2C)CC1,–,25.9 µM (active)
O=C(NCCS(=O)(=O)N1CCN(c2ccccc2)CC1)c1ccco1,0.253% (inactive),–
CCOC(=O)[C@H]1[C@H]2COc3ccccc3[C@@H]2N2C(=O)CN(Cc3ccccc3)C(=O)[C@@]12C,2.35% (inactive),–
CCc1ccc2c(c1)C(c1ccc([N+](=O)[O-])cc1)=NNC(c1ccccc1)=N2,-24.4% (inactive),–
Fc1cccc(Cc2noc(CN3CCN(c4cnccn4)CC3)n2)c1,1.52% (inactive),–
COc1cc(F)c(C2=CC(=O)CC(C)(C)C2)cc1F,-23.9% (inactive),–
